The panel holds about 83,000 compounds, 20% with a hit somewhere; the sample as a whole holds those more often.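 Plates (96-well) were seeded with cells, treated with compound at one concentration, and incubated for 48 hours before percent growth was determined.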 Active and inactive are the calls of the source. Rule for the calls: active = growth percent below 10; inactive = the rest.
Experiments:
Assay in all cases: NCI-60 one-dose screen, 48 h (100 = growth as untreated, 0 = no growth, -100 = all killed)
Details in all cases: 10 µM unless noted
SR leukemia = test system: SR leukemia
RPMI-8226 leukemia = test system: RPMI-8226 leukemia
OVCAR-8 ovarian = test system: OVCAR-8 ovarian
OVCAR-5 ovarian = test system: OVCAR-5 ovarian
OVCAR-4 ovarian = test system: OVCAR-4 ovarian
SK-OV-3 ovarian = test system: SK-OV-3 ovarian
IGROV1 ovarian = test system: IGROV1 ovarian
OVCAR-3 ovarian = test system: OVCAR-3 ovarian
HS 578T breast = test system: HS 578T breast
NCI/ADR-RES ovarian = test system: NCI/ADR-RES ovarian

Measured: growth

CN1c2ccccc2Sc2cc(/C=N/Nc3ccnc4cc(Cl)ccc34)ccc21
active: SR leukemia -1.36%
inactive: RPMI-8226 leukemia 46.3% | OVCAR-8 ovarian 60.5% | OVCAR-5 ovarian 106% | OVCAR-4 ovarian 94% | SK-OV-3 ovarian 102% | IGROV1 ovarian 104% | OVCAR-3 ovarian 90.8% | HS 578T breast 105% | NCI/ADR-RES ovarian 12.6%

COc1cc(C(C)=C(c2ccc(OCCN(C)C)cc2)c2ccc(OCCN(C)C)cc2)ccc1F
inactive: SR leukemia 99.2% | RPMI-8226 leukemia 107% | OVCAR-8 ovarian 104% | OVCAR-5 ovarian 103% | OVCAR-4 ovarian 108% | SK-OV-3 ovarian 102% | IGROV1 ovarian 105% | OVCAR-3 ovarian 109% | HS 578T breast 101% | NCI/ADR-RES ovarian 105%

COc1ccc2c(c1)c(-c1nc(N)nnc1-c1c[nH]c3ccccc13)cn2C
inactive: SR leukemia 14.8% | RPMI-8226 leukemia 41.8% | OVCAR-8 ovarian 51.3% | OVCAR-5 ovarian 72.2% | OVCAR-4 ovarian 66.4% | SK-OV-3 ovarian 63% | IGROV1 ovarian 30.5% | OVCAR-3 ovarian 19.7% | HS 578T breast 35.3% | NCI/ADR-RES ovarian 49.8%

O=C(CSc1nc2ccccc2c(=O)n1-c1ccc(Cl)cc1)N/N=C/c1ccc(Oc2ccc(Cl)cc2)cc1
active: OVCAR-4 ovarian 1.7%
inactive: SR leukemia 32.9% | RPMI-8226 leukemia 24.7% | OVCAR-8 ovarian 13.4% | OVCAR-5 ovarian 70.6% | SK-OV-3 ovarian 33.8% | IGROV1 ovarian 20.6% | OVCAR-3 ovarian 87.3% | HS 578T breast 21.4% | NCI/ADR-RES ovarian 15.7%

CCCCCC[n+]1ccc(SCC(=O)n2ccc3ccccc32)c2ccccc21
inactive: SR leukemia 56.6% | RPMI-8226 leukemia 49.6% | OVCAR-8 ovarian 92.1% | OVCAR-5 ovarian 98.4% | OVCAR-4 ovarian 58.6% | SK-OV-3 ovarian 89.9% | IGROV1 ovarian 74.1% | OVCAR-3 ovarian 84.7% | HS 578T breast 97.6% | NCI/ADR-RES ovarian 103%

CN1CCN(c2ccc(Nc3nc(NCCCNS(=O)(=O)c4ccc(C(F)(F)F)cc4)c4sccc4n3)cc2)CC1
active: SR leukemia 7.01% | RPMI-8226 leukemia -9.61% | OVCAR-8 ovarian -72.2% | OVCAR-5 ovarian -3% | OVCAR-4 ovarian -35% | SK-OV-3 ovarian -37% | IGROV1 ovarian -6.63% | OVCAR-3 ovarian -74.1% | HS 578T breast -35% | NCI/ADR-RES ovarian -2.63%

CC1=C(C)C(=O)C(Nc2ccc(C)cc2)=C(Br)C1=O
inactive: SR leukemia 43.6% | RPMI-8226 leukemia 55.2% | OVCAR-8 ovarian 92.7% | OVCAR-5 ovarian 108% | OVCAR-4 ovarian 75.6% | SK-OV-3 ovarian 85.5% | IGROV1 ovarian 94.5% | OVCAR-3 ovarian 105% | HS 578T breast 96.7% | NCI/ADR-RES ovarian 95.7%

Nc1ncc(-c2ccc3ncnc(NCc4ccccc4)c3c2)cn1
active: IGROV1 ovarian -8.67%
inactive: SR leukemia 42.2% | RPMI-8226 leukemia 31.5% | OVCAR-8 ovarian 54.3% | OVCAR-5 ovarian 36.7% | OVCAR-4 ovarian 57.8% | SK-OV-3 ovarian 39.5% | OVCAR-3 ovarian 45.9% | HS 578T breast 14.7% | NCI/ADR-RES ovarian 69%

O=C(CCCCCCNC(=O)C(O)(O)C(F)(F)F)Nc1ncc(-c2ccc(Br)cc2)s1
inactive: RPMI-8226 leukemia 11.2% | OVCAR-4 ovarian 21.8% | HS 578T breast 16.6%
active: SR leukemia 8.24% | OVCAR-8 ovarian 1.13% | OVCAR-5 ovarian -2.49% | SK-OV-3 ovarian -14.6% | IGROV1 ovarian -21.8% | OVCAR-3 ovarian -58.1% | NCI/ADR-RES ovarian -4.64%

COC(=O)c1cccc(NC2=C(Cl)C(=O)c3nc(C)ccc3C2=O)c1
active: RPMI-8226 leukemia 3.31% | OVCAR-4 ovarian -97.6% | IGROV1 ovarian -58.1% | OVCAR-3 ovarian 4.2%
inactive: SR leukemia 18.7% | OVCAR-8 ovarian 77.4% | OVCAR-5 ovarian 99.8% | SK-OV-3 ovarian 87.6% | HS 578T breast 102% | NCI/ADR-RES ovarian 89.7%

COc1ccc(OC)c(CCn2cncc2-c2c[nH]c3ccc(Cl)cc23)c1
inactive: SR leukemia 16.3% | RPMI-8226 leukemia 33.9% | OVCAR-8 ovarian 40.5% | OVCAR-5 ovarian 83.9% | OVCAR-4 ovarian 16.2% | SK-OV-3 ovarian 43.1% | IGROV1 ovarian 58.8% | OVCAR-3 ovarian 40% | HS 578T breast 57.1% | NCI/ADR-RES ovarian 29.8%

Cc1ccc(C(=O)Nc2ccc(CNCCN3CCNCC3)c(C(F)(F)F)c2)cc1C#Cc1cnc2cccnn12
active: SR leukemia -39.4% | RPMI-8226 leukemia -23.3% | OVCAR-8 ovarian 2.74% | OVCAR-4 ovarian -23% | OVCAR-3 ovarian -20.5%
inactive: OVCAR-5 ovarian 51.8% | SK-OV-3 ovarian 114% | IGROV1 ovarian 11.8% | HS 578T breast 36.6% | NCI/ADR-RES ovarian 71.6%

O=C(CSc1nnc(-c2ccc(Cl)cc2)n1-c1ccccc1)Nc1ccccc1Cl
active: OVCAR-4 ovarian 8.39%
inactive: SR leukemia 20.5% | RPMI-8226 leukemia 35.4% | OVCAR-8 ovarian 67.2% | OVCAR-5 ovarian 81.3% | SK-OV-3 ovarian 125% | IGROV1 ovarian 52.3% | OVCAR-3 ovarian 91.6% | HS 578T breast 58.8% | NCI/ADR-RES ovarian 54.8%

CC(=O)Nc1nc(C)c(-c2csc(Nc3ccccc3)n2)s1
active: SR leukemia 8.83% | IGROV1 ovarian -9.74% | HS 578T breast -4.87%
inactive: RPMI-8226 leukemia 27.4% | OVCAR-8 ovarian 52.3% | OVCAR-5 ovarian 41.9% | OVCAR-4 ovarian 54.7% | SK-OV-3 ovarian 15.3% | OVCAR-3 ovarian 37.1% | NCI/ADR-RES ovarian 35.9%

Cn1c(SCC(=O)c2ccc(Br)cc2)nc2ccccc2c1=O
inactive: SR leukemia 89.6% | RPMI-8226 leukemia 77.7% | OVCAR-8 ovarian 96.8% | OVCAR-5 ovarian 106% | OVCAR-4 ovarian 81.8% | SK-OV-3 ovarian 98.9% | IGROV1 ovarian 90.5% | OVCAR-3 ovarian 102% | HS 578T breast 102% | NCI/ADR-RES ovarian 96.5%

Cn1cc(-c2nnc(N)nc2-c2c[nH]c3ccc(F)cc23)c2cc(Br)ccc21
active: SR leukemia 4.93% | RPMI-8226 leukemia 5.9% | HS 578T breast 7.85%
inactive: OVCAR-8 ovarian 34.4% | OVCAR-5 ovarian 68.3% | OVCAR-4 ovarian 50.1% | SK-OV-3 ovarian 33.7% | IGROV1 ovarian 34.6% | OVCAR-3 ovarian 10.7% | NCI/ADR-RES ovarian 15.2%

CCOc1cccc(/C(N)=N/C(N)=N/c2nc3ccccc3s2)c1
active: SR leukemia 6.28%
inactive: RPMI-8226 leukemia 77.3% | OVCAR-8 ovarian 68.8% | OVCAR-5 ovarian 98.8% | OVCAR-4 ovarian 95.1% | SK-OV-3 ovarian 132% | IGROV1 ovarian 56% | OVCAR-3 ovarian 104% | HS 578T breast 96.3% | NCI/ADR-RES ovarian 49.7%

CC(O)c1cccc(/C(N)=N/C(N)=N/c2nc3ccccc3s2)c1 (centres undefined)
inactive: SR leukemia 82.3% | RPMI-8226 leukemia 67.3% | OVCAR-8 ovarian 97.2% | OVCAR-5 ovarian 100% | OVCAR-4 ovarian 105% | SK-OV-3 ovarian 105% | IGROV1 ovarian 92.5% | OVCAR-3 ovarian 102% | HS 578T breast 91.9% | NCI/ADR-RES ovarian 95.6%

COC(=O)N1CCN(CCNCc2ccc(NC(=O)c3ccc(C)c(C#Cc4cnc5cccnn45)c3)cc2C(F)(F)F)CC1
inactive: OVCAR-8 ovarian 31.6% | OVCAR-5 ovarian 46.2% | OVCAR-4 ovarian 31.1% | SK-OV-3 ovarian 83.1% | IGROV1 ovarian 11.3% | OVCAR-3 ovarian 64.8%
active: SR leukemia -7.7% | RPMI-8226 leukemia -6.11% | HS 578T breast -2.16% | NCI/ADR-RES ovarian 6.71%

CC(=C(c1ccc(OCCCN(C)C)cc1)c1ccc(OCCCN(C)C)cc1)c1ccc(Cl)cc1
inactive: SR leukemia 21.7% | RPMI-8226 leukemia 79.3% | OVCAR-8 ovarian 100% | OVCAR-5 ovarian 100% | OVCAR-4 ovarian 108% | SK-OV-3 ovarian 103% | IGROV1 ovarian 87.1% | OVCAR-3 ovarian 91.1% | HS 578T breast 81.8% | NCI/ADR-RES ovarian 95.2%

O=c1oc2ccc(-c3ccc(F)cc3F)cc2c(=O)n1-c1ccc(Br)cc1F
inactive: SR leukemia 85.1% | RPMI-8226 leukemia 31.6% | OVCAR-8 ovarian 69.5% | OVCAR-5 ovarian 108% | OVCAR-4 ovarian 78.7% | SK-OV-3 ovarian 63.9% | IGROV1 ovarian 58.3% | HS 578T breast 47.2% | NCI/ADR-RES ovarian 75.3%

O=C(/C=C/c1cccc(F)c1)c1cccc(OCCCOc2cccc(C(=O)/C=C/c3cccc(F)c3)c2)c1
active: SR leukemia 6.17% | RPMI-8226 leukemia -15.7%
inactive: OVCAR-8 ovarian 67.6% | OVCAR-5 ovarian 77.8% | OVCAR-4 ovarian 75.3% | SK-OV-3 ovarian 124% | IGROV1 ovarian 36.9% | OVCAR-3 ovarian 74.9% | HS 578T breast 93.8% | NCI/ADR-RES ovarian 90.1%

CC(=O)OC[C@@]12Oc3c(cccc3-c3ccc(O)c4c3O[C@]3(COC(C)=O)C(=C4O)C(=O)C[C@H](C)[C@@H]3OC(C)=O)C(O)=C1C(=O)C[C@H](C)[C@@H]2OC(C)=O
inactive: OVCAR-8 ovarian 15% | OVCAR-5 ovarian 27.6% | IGROV1 ovarian 26.9% | OVCAR-3 ovarian 11.6% | NCI/ADR-RES ovarian 24.7%
active: SR leukemia -7.02% | RPMI-8226 leukemia -27.1% | OVCAR-4 ovarian 5.47% | SK-OV-3 ovarian -1.41% | HS 578T breast -13.6%

Cc1nc(/N=C(N)/N=C(\N)c2cccc(Br)c2)sc1C
inactive: SR leukemia 35.6% | RPMI-8226 leukemia 55.1% | OVCAR-8 ovarian 58.2% | OVCAR-5 ovarian 71.1% | OVCAR-4 ovarian 87.3% | SK-OV-3 ovarian 67.8% | IGROV1 ovarian 52.3% | OVCAR-3 ovarian 47.2% | HS 578T breast 73.1% | NCI/ADR-RES ovarian 36.1%

O=C(Nc1cccc(Cl)c1)Nc1nc2cc([N+](=O)[O-])ccc2o1
active: OVCAR-4 ovarian 3.58% | OVCAR-3 ovarian -0.896%
inactive: SR leukemia 57.8% | RPMI-8226 leukemia 35.8% | OVCAR-8 ovarian 33.9% | OVCAR-5 ovarian 75.5% | SK-OV-3 ovarian 74.3% | IGROV1 ovarian 44.9% | HS 578T breast 71.4% | NCI/ADR-RES ovarian 22.6%

CC1=C(C)C(=O)C(Nc2cccc(C)c2)=C(Br)C1=O
inactive: SR leukemia 69.3% | RPMI-8226 leukemia 35.8% | OVCAR-8 ovarian 95.7% | OVCAR-5 ovarian 128% | OVCAR-4 ovarian 69.3% | SK-OV-3 ovarian 85.7% | IGROV1 ovarian 84.5% | OVCAR-3 ovarian 110% | HS 578T breast 96.1% | NCI/ADR-RES ovarian 98.1%

CN1CCN(c2ccc(Nc3nc(NCCCNS(=O)(=O)c4cccc5ccccc45)c4sccc4n3)cc2)CC1
active: SR leukemia 4.12% | RPMI-8226 leukemia -2.5% | OVCAR-8 ovarian 5.7% | OVCAR-4 ovarian -35.6% | SK-OV-3 ovarian -18% | IGROV1 ovarian 6.32% | OVCAR-3 ovarian -62.7% | HS 578T breast -25%
inactive: OVCAR-5 ovarian 10.8% | NCI/ADR-RES ovarian 13.5%

Source: PubChem BioAssay (NCI)
